This note sets out measurements from PubChem BioAssay (NCI).

The panel holds about 83,000 compounds, 20% with a hit somewhere; the sample as a whole holds those more often.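 How to read the values: 0–100, growth inhibition (40 = 60% inhibited); 0, no net growth; -100 to 0, cell death (-40 = 40% of starting cells died; -100 = all dead).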 Unmarked numbers belong to inactive results. Active and inactive are the calls of the source. The calls were made as follows: active = growth percent below 10; inactive = the rest.

What all share (assay): NCI-60 one-dose screen, 48 h (100 = growth as untreated, 0 = no growth, -100 = all killed)
The subject of one assay is NCI-H23 lung. The note with it: 10 µM unless noted.
The subject of the next assay is NCI-H226 lung. The note with it: 10 µM unless noted.
Another assay concerns NCI-H322M lung. The note with it: 10 µM unless noted.
The subject of the next assay is HOP-62 NSCLC. The note with it: 10 µM unless noted.
The test system of the next assay is HOP-92 NSCLC. The settings on record: 10 µM.
A further assay has as its system NCI-H522 lung. The settings on record: 10 µM.
The test system of the next assay is A549/ATCC NSCLC. The settings on record: 10 µM unless noted.
The subject of a further assay is 786-0 renal. The settings on record: 10 µM unless noted.
The subject of a further assay is COLO 205 colon. The settings on record: 10 µM unless noted.
The test system of a further assay is DU-145 prostate. The note with it: 10 µM unless noted.
In a further assay the test system is K-562 leukemia. The settings on record: 10 µM unless noted.
In the next assay the test system is MALME-3M melanoma. The settings on record: 10 µM unless noted.
The next assay has as its system MDA-MB-231 breast. The note with it: 10 µM unless noted.
For a further assay, the system named is RXF 393 renal. The note with it: 10 µM unless noted.
The next assay deals with SF-268 CNS. The settings on record: 10 µM unless noted.
Another assay relates to SF-295 CNS. The note with it: 10 µM unless noted.
The next assay concerns SF-539 CNS. The settings on record: 10 µM unless noted.
Another assay concerns UACC-257 melanoma. The settings on record: 10 µM unless noted.
The subject of another assay is M14 melanoma. The settings on record: 10 µM unless noted.

Take `C[C@]12C=CC(=O)C=C1[C@@H](F)C[C@@H]1[C@@H]2[C@@H](O)C[C@@]2(C)[C@H]1CC[C@]2(O)C(=O)CO`: the growth in the assay on NCI-H23 lung is 106%; in the assay with NCI-H226 lung, 90.6%; in the assay with NCI-H322M lung, 113%; in the assay with HOP-62 NSCLC, 104%; with HOP-92 NSCLC it was 57.5%; with NCI-H522 lung, 118%. Also, the growth with A549/ATCC NSCLC is 63.5%; in the assay on 786-0 renal, 108%; in the assay with COLO 205 colon it was 106%; in the assay on DU-145 prostate, 95.1%; in the assay with K-562 leukemia, 125%; with MALME-3M melanoma, 81.8%. Moreover, the growth in the assay with MDA-MB-231 breast was 80.6%; in the assay with RXF 393 renal, 126%; with SF-268 CNS, 96.9%; in the assay on SF-295 CNS it was 123%; in the assay with SF-539 CNS, 96.1%; in the assay with UACC-257 melanoma, 96.1%. The growth in the assay on M14 melanoma is 92.5%.

In the case of `CSC1=Nc2c(c(C)c(-c3ccccc3)n2CCCCl)C2=NC(=O)CN12`, the growth is 77.6% in the assay on NCI-H23 lung; 79.3% in the assay with NCI-H226 lung; 82.1% with NCI-H322M lung; 64.3% with HOP-62 NSCLC; 64.7% with HOP-92 NSCLC; 55.8% in the assay on NCI-H522 lung. Moreover, the growth was 74.1% with A549/ATCC NSCLC; 77.9% in the assay on 786-0 renal; 79.1% with COLO 205 colon; 94.8% in the assay with DU-145 prostate; 19.3% with K-562 leukemia; 82.8% in the assay on MALME-3M melanoma. Besides, the growth in the assay with MDA-MB-231 breast is 65.2%; in the assay on RXF 393 renal, 94.7%; in the assay with SF-268 CNS, 77%; in the assay on SF-295 CNS, 43.3%; in the assay with SF-539 CNS, 61.7%; in the assay on UACC-257 melanoma it was 83.8%. Moreover, in the assay on M14 melanoma, the growth is 30.8%.

As to `CCCCN(CCC)CCCCCCCCCCN1CCCc2ccccc21`, the growth in the assay on NCI-H23 lung is 71.5%; with NCI-H226 lung it was 99.5%; with NCI-H322M lung, 99.4%; in the assay with HOP-62 NSCLC, 92.5%; with HOP-92 NSCLC, 48.8%; in the assay with NCI-H522 lung it was 62%. Also, the growth is 97.3% with A549/ATCC NSCLC; 88.8% with 786-0 renal; 91.7% in the assay with COLO 205 colon; 77.1% in the assay on DU-145 prostate; 17.5% in the assay on K-562 leukemia; 74.3% with MALME-3M melanoma. The growth with RXF 393 renal was 109%; in the assay on SF-268 CNS it was 75.7%; with SF-295 CNS it was 83.6%; in the assay on SF-539 CNS, 101%; in the assay on UACC-257 melanoma it was 106%; with M14 melanoma, 88.6%.

Consider `N#CC1=C(N2CCOCC2)NC2c3ccccc3Sc3ccccc3N2C1=N` (configuration not stated), for which the growth with NCI-H23 lung is 99%; in the assay with NCI-H226 lung, 94.5%; in the assay on NCI-H322M lung, 117%; in the assay with HOP-62 NSCLC, 78.3%; in the assay with HOP-92 NSCLC, 84.5%; with NCI-H522 lung it was 83.6%. Moreover, the growth in the assay with A549/ATCC NSCLC is 103%; with 786-0 renal, 104%; in the assay with COLO 205 colon it was 96.8%; in the assay on DU-145 prostate it was 98.4%; in the assay on K-562 leukemia, 117%; with MALME-3M melanoma, 103%. The growth is 98.7% with MDA-MB-231 breast; 90.7% in the assay with RXF 393 renal; 91.8% in the assay on SF-268 CNS; 116% in the assay on SF-295 CNS; 89.7% in the assay on SF-539 CNS; 108% with UACC-257 melanoma. Besides, the growth in the assay on M14 melanoma was 98.9%.

For the molecule `CN1CCN(Cc2ccc(NC(=O)c3cncc(C#Cc4c(N)ncc5ccc(F)cc45)c3)cc2C(F)(F)F)CC1`, the growth in the assay on NCI-H23 lung is 30.6%; in the assay with NCI-H226 lung, 8.85% (active); in the assay with NCI-H322M lung, 27.7%; in the assay on HOP-62 NSCLC it was 22.1%; with HOP-92 NSCLC, -22.7% (active); with NCI-H522 lung it was 49.7%. Besides, the growth was 26.5% in the assay with A549/ATCC NSCLC; -71.9% (active) in the assay with 786-0 renal; 46.2% in the assay with DU-145 prostate; -33.4% (active) in the assay with K-562 leukemia; -80.7% (active) with MALME-3M melanoma; -38.4% (active) in the assay with MDA-MB-231 breast. Further, the growth with RXF 393 renal was -73.8% (active); with SF-268 CNS, 35.7%; with SF-295 CNS, 52.2%; with SF-539 CNS it was -68.2% (active); in the assay on UACC-257 melanoma it was -55.9% (active); with M14 melanoma, -73.7% (active).

With `O=C(Nc1cccc(Cn2c(=O)[nH]c3ccc(Oc4ncccn4)cc3c2=O)c1)c1ccc(Cl)cc1`, the growth with NCI-H23 lung was 46.9%; in the assay on NCI-H226 lung, 34.6%; with NCI-H322M lung, 61.5%; in the assay on HOP-62 NSCLC, 55.2%; in the assay on HOP-92 NSCLC it was 52.8%; in the assay with NCI-H522 lung, 50.5%. For the same molecule, the growth with A549/ATCC NSCLC is 46.9%; in the assay on 786-0 renal, 70.5%; in the assay with DU-145 prostate it was 62.3%; with K-562 leukemia, 4.84% (active); in the assay with MALME-3M melanoma it was 41%; in the assay with MDA-MB-231 breast, 53.6%. The growth with RXF 393 renal was 51.4%; with SF-268 CNS, 56.8%; in the assay with SF-295 CNS it was 39.4%; in the assay with SF-539 CNS, 59.2%; in the assay on UACC-257 melanoma, 25.9%; in the assay on M14 melanoma it was 57.8%.

On to `CC(=O)C(CO)C(=O)Nc1ccccc1` (configuration not stated), for which the growth with NCI-H23 lung was 103%; in the assay on NCI-H226 lung it was 96.9%; in the assay on NCI-H322M lung, 85.9%; with HOP-62 NSCLC, 93.3%; with HOP-92 NSCLC, 96.6%; with NCI-H522 lung, 82.3%. The growth with A549/ATCC NSCLC is 93.6%; in the assay on 786-0 renal it was 96.8%; in the assay on COLO 205 colon, 99.5%; in the assay on DU-145 prostate, 112%; with K-562 leukemia, 102%; in the assay with MALME-3M melanoma, 109%. Besides, the growth is 102% in the assay with MDA-MB-231 breast; 107% with SF-268 CNS; 107% in the assay with SF-295 CNS; 95.4% in the assay with SF-539 CNS; 85.7% with UACC-257 melanoma; 99.5% in the assay with M14 melanoma.

With `N#Cc1ccc(NC2c3ccccc3CC2O)cc1` (configuration not stated), the growth in the assay with NCI-H23 lung was 101%; with NCI-H226 lung, 102%; in the assay on NCI-H322M lung, 114%; in the assay with HOP-62 NSCLC, 105%; in the assay on HOP-92 NSCLC it was 85%; with NCI-H522 lung, 104%. For the same molecule, the growth was 106% with A549/ATCC NSCLC; 108% with 786-0 renal; 108% in the assay on COLO 205 colon; 110% in the assay with DU-145 prostate; 90.4% in the assay on K-562 leukemia; 114% in the assay on MDA-MB-231 breast. In addition, the growth is 89.6% in the assay with RXF 393 renal; 115% in the assay with SF-268 CNS; 114% with SF-295 CNS; 102% in the assay with SF-539 CNS; 125% with UACC-257 melanoma; 106% with M14 melanoma.
